Data taken from the OligoGym collection.
Further: reference of the scale not given here.

These sequences were tested against HDHD2 (assay: pooled miR-30 sensor sort-seq; sequence = guide strand). Details: shRNA.
TAAACTTCTGGCTGCAGTCAGA showed a sensor-assay potency score (higher = more potent) of -0.973. TAACCTTTTAAGAGCTTCCTGT was tested, and the sensor-assay potency score (higher = more potent) was -0.227. Sequence TTTGAAATCAGGTAGTGCCCGA has a sensor-assay potency score (higher = more potent) of -0.154. In the case of TTTCTCAACCTTTCTAACAGGT, the sensor-assay potency score (higher = more potent) was 0.329. With TTCCGCTCTAGTAAACTTCTGG the sensor-assay potency score (higher = more potent) was 0.0507. TTTCTTCATCTGATGCTCGATA gave a sensor-assay potency score (higher = more potent) of -0.755. TTCCTTTGAAATCAGGTAGTGC gave a sensor-assay potency score (higher = more potent) of -0.746. Work on TAACAGGTCTTGCTTGCTCTCT yielded a sensor-assay potency score (higher = more potent) of -0.886.

The sequences below were run against HEATR8 in the same assay as above. Details: shRNA.
TTCAGGTTCAGCTTGGAGGTGT gave a sensor-assay potency score (higher = more potent) of 0.381. In the case of AACATGACTGAGCACTTCCGGA, the sensor-assay potency score (higher = more potent) was -0.961. Work on TTGGTCTCTTCCTTATCTCTGG yielded a sensor-assay potency score (higher = more potent) of -0.426. Sequence TTGAGTGATGGTCACGCTCAAA has a sensor-assay potency score (higher = more potent) of -1.7. With TAACAGGGTCTTCACACACTTC the sensor-assay potency score (higher = more potent) was -1.46. In the case of TTCACCACTTTCACCACCCAGC, the sensor-assay potency score (higher = more potent) was -0.301. For TTCTTTATCATGGTCTTCTTTT, the sensor-assay potency score (higher = more potent) was -1.04. TAACACACCCATGAGTTCCCGT showed a sensor-assay potency score (higher = more potent) of -0.71. Sequence TTGGCGGTCTTCTCAGACCTGC has a sensor-assay potency score (higher = more potent) of -0.945. With TTCAACACAGAGACATTGGTGT the sensor-assay potency score (higher = more potent) was 0.958. TACCACTCCAGCACCGAGCTGA was tested, and the sensor-assay potency score (higher = more potent) was -0.0285. In the case of TTGAACTTGTGCTCCAGGTGGT, the sensor-assay potency score (higher = more potent) was 0.565.

Each sequence was assayed against HECTD1 in the same assay as above. Details: shRNA.
With TCGAATACAATCTATAAGCTGC the sensor-assay potency score (higher = more potent) was 0.194. Sequence TAGAGTTGAACAACCAGTGGTA has a sensor-assay potency score (higher = more potent) of 0.312. With TTAACTTTCGAATTAACGCAAC the sensor-assay potency score (higher = more potent) was -1.04. Work on TTGACTACAATCTTGTTTCATA yielded a sensor-assay potency score (higher = more potent) of -0.725. For TAAGTCCTCATCATCATCGAGC, the sensor-assay potency score (higher = more potent) was -0.93. Sequence TTTACTTCGAATACAATCTATA has a sensor-assay potency score (higher = more potent) of -1.13. TTGCGTACAACCGTGAGCCTGG showed a sensor-assay potency score (higher = more potent) of 0.726. With TAGCACATAATCATCATCCCAT the sensor-assay potency score (higher = more potent) was 0.659. TAAGAGGTCGTTGTGAAGCTGC was tested, and the sensor-assay potency score (higher = more potent) was -0.0408. In the case of TGCATCAGTAGCATCAACCTTG, the sensor-assay potency score (higher = more potent) was 0.0486. TTAATTGTTCACACCAGTCTGG was tested, and the sensor-assay potency score (higher = more potent) was -0.677.

These sequences were tested against HEPH in the same assay as above. Details: shRNA.
TAGCTTTCTCTGTCGATGTTGG gave a sensor-assay potency score (higher = more potent) of -0.344. In the case of TTGTCAGACTTTAAGAAGCTGG, the sensor-assay potency score (higher = more potent) was -0.791. In the case of TATAGTAGATTCTTGCAGCTTG, the sensor-assay potency score (higher = more potent) was 0.849. TTGCGTCGTAGCTTTCTCTGTC gave a sensor-assay potency score (higher = more potent) of 0.593. In the case of TACAGCTTTCTTGTATCTGGAA, the sensor-assay potency score (higher = more potent) was -0.122. For TATGTCACTGTCCAGAGGCTGG, the sensor-assay potency score (higher = more potent) was -1.3. Work on TTTCTGTGCACACATGTTCAGC yielded a sensor-assay potency score (higher = more potent) of -0.645. AATGTAACCATAACTGTCCTTC was tested, and the sensor-assay potency score (higher = more potent) was -0.181. With TGATATAGTAGATTCTTGCAGC the sensor-assay potency score (higher = more potent) was -0.0504.
